In the supplement of paper PMC6555819:

Experiments:
Assay in all cases: PBM binding z-score (relative to random genomic background probes); higher = stronger binding; sequences stand for … in GC…GCGATTGACAGCGTAGAATGAAGG
[1] = tested on: FXR:RXRa (NR concentration 270 nM, RXRa partner concentration 90 nM)
How it was run: (§1)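 Regression normalization was applied to scanned fluorescence from custom Agilent 4×180K protein-binding microarrays. Before scanning, arrays were incubated 1 h with ligand-free nuclear receptor dimers, and binding was detected with antibodies against each partner (one per run). Binding z-scores use the random background probes as reference.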

[2] = tested on: LXRa:RXRa (NR concentration 270 nM, RXRa partner concentration 90 nM)
How it was run: as §1

[3] = tested on: LXRa homodimer (NR concentration 270 nM)
How it was run: as §1

[4] = tested on: LXRb:RXRa (NR concentration 270 nM, RXRa partner concentration 90 nM)
How it was run: as §1

[5] = tested on: LXRb homodimer (NR concentration 270 nM)
How it was run: as §1

[6] = tested on: PPARa:RXRa (NR concentration 270 nM, RXRa partner concentration 90 nM)
How it was run: as §1

[7] = tested on: PPARg:RXRa (NR concentration 180 nM, RXRa partner concentration 90 nM)
How it was run: as §1

[8] = tested on: PPARg:RXRa 270nM:90nM, anti-RXR (NR concentration 270 nM, RXRa partner concentration 90 nM)
How it was run: as §1

[9] = tested on: PPARg:RXRa 30nM:10nM, anti-RXR (NR concentration 30 nM, RXRa partner concentration 10 nM)
How it was run: as §1

[10] = tested on: PPARg:RXRa 90nM:30nM, anti-RXR (NR concentration 90 nM, RXRa partner concentration 30 nM)
How it was run: as §1

[11] = tested on: PPARg:RXRa DBDmut IVT, anti-RXR (DBD mutation: RXRa K156A/R161A, NR concentration 270 nM, RXRa partner concentration 90 nM)
How it was run: as §1

[12] = tested on: PPARg:RXRa IVT, anti-PPARg (NR concentration 270 nM, RXRa partner concentration 90 nM)
How it was run: as §1

[13] = tested on: PPARg DBDmut:RXRa IVT, anti-PPARg (DBD mutation: PPARg1 K132A/R137A, NR concentration 270 nM, RXRa partner concentration 90 nM)
How it was run: as §1

[14] = tested on: PPARg DBDmut IVT, anti-PPARg (DBD mutation: PPARg1 K132A/R137A, NR concentration 270 nM)
How it was run: as §1

[15] = tested on: PPARg homodimer (NR concentration 180 nM)
How it was run: as §1

[16] = tested on: PXR:RXRa (NR concentration 270 nM, RXRa partner concentration 90 nM)
How it was run: as §1

[17] = tested on: PXR homodimer (NR concentration 270 nM)
How it was run: as §1

[18] = tested on: RARa:RXR (NR concentration 270 nM, RXRa partner concentration 90 nM)
How it was run: as §1

[19] = tested on: RARa homodimer (NR concentration 270 nM)
How it was run: as §1

[20] = tested on: RARb:RXRa (NR concentration 270 nM, RXRa partner concentration 90 nM)
How it was run: as §1

| Sequence | PBM binding z-score [1] | PBM binding z-score [2] | PBM binding z-score [3] | PBM binding z-score [4] | PBM binding z-score [5] | PBM binding z-score [6] | PBM binding z-score [7] | PBM binding z-score [8] | PBM binding z-score [9] | PBM binding z-score [10] | PBM binding z-score [11] | PBM binding z-score [12] | PBM binding z-score [13] | PBM binding z-score [14] | PBM binding z-score [15] | PBM binding z-score [16] | PBM binding z-score [17] | PBM binding z-score [18] | PBM binding z-score [19] | PBM binding z-score [20] |
| --- | --- | --- | --- | --- | --- | --- | --- | --- | --- | --- | --- | --- | --- | --- | --- | --- | --- | --- | --- | --- |
| TCTGCTAGGTCAACGATGGCCAGCTAATCTGCTA | 3.09 | 2.21 | -0.626 | 1.34 | -0.287 | 3 | 2.34 | 2.77 | 1.8 | 2.37 | 4.07 | 4.02 | 0.274 | -0.0746 | 0.165 | 0.871 | -1.29 | 1.9 | -0.648 | 3.94 |
| AGAACGACGGCAATGAGTTGATAGCACGGGTGGC | -0.823 | -0.86 | -0.973 | -1.01 | -0.907 | -0.728 | 0.71 | -0.672 | -0.309 | -0.536 | -0.438 | -0.402 | -0.484 | -0.862 | -0.865 | -0.631 | -0.242 | -0.819 | -0.419 | -0.448 |
| CGAACTAGGTCATTGACAGGACAGGGAATAGTAA | 4.56 | 2.81 | 0.225 | 1.82 | -0.158 | 4.65 | 7.57 | 6.18 | 4.13 | 5.76 | 8.02 | 8.21 | 2.18 | 1.03 | 1.49 | 1.43 | 0.107 | 2.22 | 0.195 | 3.69 |
| CCGACTGGGGCAAGCTTACCATAACGCACAGCCA | -0.512 | -0.683 | -0.49 | -0.277 | -1.15 | 0.0607 | 0.938 | 0.116 | -0.5 | -0.274 | 3.86 | 2.37 | -0.563 | -1.13 | -0.678 | -0.729 | -0.611 | -0.807 | -0.606 | 0.697 |
| CAAACTATGTCAAGAGGTCAAAGTCCGCTTCCCG | 5.04 | 5.63 | 5.89 | 4.97 | 2.01 | 5.33 | 5.62 | 6.27 | 4.55 | 6 | 4.61 | 4.88 | 1.22 | 0.601 | 4.01 | 5.64 | 2.84 | 6.21 | 2.09 | 4.3 |
| TCATATAGGTAAAGAGGTGAAAGTCCGTAAGTTA | 1.74 | 1.63 | 0.378 | 1.56 | -0.0509 | 3.46 | 4.38 | 4.63 | 4.83 | 5 | 4.95 | 5.26 | 1.1 | 0.188 | 1.78 | 1.23 | 0.825 | 1.76 | 1 | 1.65 |
